Source: PubChem (several laboratories)
BoNT A protease = inhibitors of Botulinum neurotoxin A light chain protease | multiplex microsphere protease substrate cleavage, flow cytometry | inhibition, % at 10 µM | 0.17% of 360,000 active | AID 588499; note: plate controls were buffer without enzyme for full effect and enzyme alone for no effect
Anthrax LF prot = inhibitors of Bacillus anthracis lethal factor protease | P15917 | multiplex microsphere protease cleavage assay, LF | inhibition, % at 10 µM | 0.12% of 360,000 active | AID 588501; note: plate controls were buffer without enzyme for full effect and enzyme alone for no effect
BoNT F protease = BoNT F light chain protease inhibition | Multiplex microsphere protease cleavage assay, flow cytometry | inhibition, % at 10 µM | 0.22% of 360,000 active | AID 588497; in the data active = inhibition above about 35%, passing the limit was not always enough; inconclusive = no clear call, values can overlap the other calls; note: plate controls were buffer without enzyme for full effect and enzyme alone for no effect
MazF activator = activators of E. coli MazEF toxin-antitoxin RNase | P0AE70 | FAM/BHQ RNA-DNA oligo cleavage fluorescence, 5 h | activation, % at 20 µM | 0.32% of 350,000 active | AID 504720; in the data active = activation above about 50%
Target sequence (P0AE70 whole entry, looked up): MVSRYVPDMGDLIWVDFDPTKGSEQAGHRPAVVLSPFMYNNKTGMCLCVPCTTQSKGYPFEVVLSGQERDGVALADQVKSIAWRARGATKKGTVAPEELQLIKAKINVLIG
Autofluor counter = counter-screen for toxin protease inhibitors: compound fluorescence; AID 624483; fluorescence intensity (no concentration beside the values); 3.1% of 360,000 active; compound autofluorescence counterscreen, microsphere flow cytometry; hits give high values; in the data active = fluorescence intensity above about 16000; inconclusive = no clear call, values can overlap the other calls
* marks the source's active call; other numbers are inactive results; ? = inconclusive; · = no result given. Sampled rows, rich in hits. Any-hit rate of the full collection: about 3.7%. Cut-off read from the data, not from the text of the source, unless noted: active = inhibition above about 30%; inconclusive = no clear call, values can overlap the other calls; inactive = below that.

SMILES	BoNT A protease	Anthrax LF prot	BoNT F protease	MazF activator	Autofluor counter
CC(Sc1ncnc2sccc12)C(=O)Nc1ccc(C(N)=O)cc1 (centres undefined)	0.0	4.0	-6.0	53.6*	4264
O=C1CCCC(O)=C1C(C#Cc1ccccc1)C1=C(O)CCCC1=O	-3.6	1.1	-7.3	-0.3	17723*
Cc1ccc(C)c(-c2cc(C(=O)Nc3nccs3)c3ccccc3n2)c1	-0.7	1.8	-4.9	-6.0	24181*
C=CCOc1ccccc1/C=N/O	?	-1.6	-4.9	-2.2	24314*
Cc1nnc(SCc2ccc3c(c2)OCO3)s1	2.8	-8.0	3.2	-1.0	21079*
COC(=O)c1ccccc1S(=O)(=O)N(Cc1ccco1)Cc1cc2cc(OC)ccc2[nH]c1=O	1.0	1.9	1.5	11.9	22912*
C(=C\c1ccccc1)/CN1CCN(c2ncnc3c2oc2ccccc23)CC1	?	-4.7	-2.2	-14.6	17552*
CC(=O)Nc1ccc(NC(=O)CS(=O)(=O)c2cn(CC(=O)N3CCC(C)CC3)c3ccccc23)cc1	-1.5	-1.0	7.1	1.2	6449
CCOC(=O)/C(C#N)=C/c1cc2cc(C)c(C)cc2nc1Cl	-0.5	-8.0	-3.6	0.0	3939
COc1ccc(C2C(C(=O)c3sc(C)nc3C)=C(O)C(=O)N2CCCn2ccnc2)cc1OC (centres undefined)	0.5	-1.1	-1.6	1.4	20435*
Cc1cc(C)nc(N2CCC(C(=O)Nc3nnc(C)s3)CC2)n1	?	-12.5	2.1	-3.8	18862*
Cc1nn(CCc2n[nH]c(=S)n2C)c(C)c1Br	3.4	-3.3	7.8	-0.2	15320
COCCNC(=O)C1(C)CCN(C(=O)c2cccc(C)c2C)C1 (centres undefined)	-0.4	-12.3	-1.2	·	3582
CCN(CC)S(=O)(=O)c1ccc(OC)c(NC(=O)/C=C/c2ccco2)c1	3.8	-3.6	34.7*	0.3	5086
CN1C(=O)CC(c2ccco2)Sc2ccccc21 (centres undefined)	-3.9	1.2	-3.0	-4.7	21771*
COc1cc(OC)cc(N2CCN(S(=O)(=O)c3ccc(-n4cnnn4)cc3)CC2)c1	-1.7	-4.8	0.6	21.3	5449
CCOC(=O)C1CCCN(C(=O)c2cc3c(C)nc4ccccc4c3o2)C1 (centres undefined)	0.2	0.9	3.1	8.9	22194*
CCCN1CCN(C(=O)c2oc3c(Cl)cccc3c2C)CC1	0.0	-4.1	1.6	-16.7	3897
CN(c1cccc(F)c1)c1cc2c(c3c1ccn3C)C1CCC2C1 (centres undefined)	-0.9	-15.9	-5.3	·	4440
O=C(NCC1CCCN1S(=O)(=O)c1cccs1)C(=O)Nc1ccc(F)cc1F (centres undefined)	4.4	?	?	3.5	?
COCCCN1C(=O)c2ccc(C(=O)O)cc2C1=O	5.7	-3.2	7.1	4.5	21024*
O=C(CNCc1cccs1)Nc1ccc(N2CCCCCC2)cc1	-2.1	-5.5	-16.0	-2.5	3890
CCOC(=O)Cn1nc(C)n(-c2ccc(Cl)cc2)c1=O	0.0	11.0	-2.5	-0.2	4144
CC(=O)c1cccc(N(CC(=O)Nc2ccc(F)cc2F)S(C)(=O)=O)c1	1.3	-3.9	1.1	5.2	22378*
O=C(CCN1C(=O)c2ccc(Br)cc2C1=O)NC1CCCCC1	0.6	-4.2	-4.4	6.6	5555
SMILES	BoNT A protease	Anthrax LF prot	BoNT F protease	MazF activator	Autofluor counter
O=c1[nH]nc(N=Nc2c(O)[nH]c3ccc(F)cc23)c(=O)[nH]1	1.1	1.5	-4.5	-7.7	3832
Cc1cccc(NC(=O)NCc2ccc3c(c2)OCO3)c1	-1.3	-4.0	-3.6	·	?
COc1cc(C(=S)N2CCN(C(c3ccccc3)c3ccccc3)CC2)cc(OC)c1O	-1.8	9.0	?	10.5	4276
CN(C)S(=O)(=O)N1CCc2ccccc2C1	-3.2	-1.3	-6.5	5.4	24594*
O=C(NNc1ccccc1[N+](=O)[O-])Nc1ccccc1	?	0.5	-0.7	7.0	20435*
CCCCc1ccc(CC(=O)O)cc1	-0.7	2.7	-13.7	0.6	4272
COc1ccc(OC)c(NS(=O)(=O)c2cccs2)c1	3.0	-1.2	5.0	4.7	22109*
C=CCNC(=O)c1c[nH]c2ccc(S(=O)(=O)N(C)c3ccc(OCC)cc3)cc2c1=O	-1.0	-10.5	1.7	-8.2	2969
O=C(Nn1cnc2ccccc2c1=O)c1ccc(Cl)c([N+](=O)[O-])c1	-0.3	-11.0	16.4	-5.8	3330
CCN1CCN(c2nc3ccccc3nc2C(C#N)S(=O)(=O)c2ccc(C)c(C)c2)CC1 (centres undefined)	-0.2	-0.8	-2.1	6.7	22821*
Cn1ccnc1SCC(=O)Nc1cc(C(F)(F)F)ccc1N1CCOCC1	?	-1.1	1.0	3.9	16282*
O=C(Nc1ncc2c(n1)-c1ccccc1OC2)c1ccc(Cl)cc1Cl	0.7	-1.3	0.9	9.5	16392*
Cc1ccc(S(=O)(=O)NC(=O)Nc2ccc(C)cn2)cc1	-1.8	0.5	7.4	5.1	6314
C(C#CCCCCCCCCC[n+]1ccccc1)#CCCCCCCCCC[n+]1ccccc1	-0.1	-10.7	-40.4	18.1	3736
CCOC(=O)C1=C(C)NC2=C(C1c1ccc([N+](=O)[O-])cc1)S(=O)(=O)c1ccccc12 (centres undefined)	?	-1.5	6.1	-3.4	17917*
CS(=O)(=O)c1cccc(S(=O)(=O)N2CCCCCC2)c1	-0.9	0.3	-3.9	9.8	5879
CCC(CC)N1CCN(Cc2nc3ccccc3c(=O)n2-c2ccc(F)cc2)CC1	1.1	-4.2	?	14.8	3911
COc1cc2c(C#N)c(N3CCCCC3)nc(N)c2c(N)n1	3.9	-3.5	-9.5	55.5*	3076
CCOC(=O)c1c(CS(=O)(=O)c2ccccc2)n(C)c2cc(Br)c(O)c(CN(C)C)c12	-0.3	2.1	-6.5	-7.5	3485
Cc1ccc(/C=c2/sc3nnc(-c4ccccc4Cl)n3c2=O)o1	0.0	-3.4	-2.5	5.6	16190*
O=C(COC(=O)C1CCN(S(=O)(=O)c2cccs2)CC1)c1ccc2c(c1)OCCO2	1.0	-8.5	-12.7	-4.6	4416
CSc1ccc(CCNC(=O)c2cccc3c2C(=O)N(C2CCCCC2)C3)cc1	-0.3	-0.3	5.1	2.4	6321
O=c1[nH]c(-c2ccccc2)c(-c2ccccc2)nc1[N+](=O)[O-]	2.5	-7.2	-5.0	2.7	2847
O=C(CCc1ccccc1)c1ccc2c(c1)OCCCO2	?	-0.9	4.3	-0.8	19780*
CCOc1ccc(C(=O)N2CCCC2)cc1OC	-2.0	-3.1	-2.3	-1.9	21510*
Cc1nnc(SCc2c(Cl)cccc2Cl)s1	-0.3	3.3	-31.7	4.1	5252
FC(F)(F)c1cc(Oc2ccccc2Cl)nc(-c2ccccn2)n1	1.7	-1.3	0.3	8.6	21573*
Cc1cc(C)cc(CSCC(=O)N/N=C/c2ccc(OCC(=O)NCc3ccco3)cc2)c1	3.3	-3.8	2.9	-19.9	21576*
